The results in this text go back to PubChem BioAssay (NCATS).

Inconclusive results are not listed. Active and inactive are the calls of the source. Calls come from the whole dose curve; as a rule, active = well fitted inhibition curve with a large enough effect; inconclusive = small, poorly fitted or top-dose-only effect; inactive = flat fitted curve, though single readings scatter.
% is set by controls: 0 for no effect and ±100 for the full control effect.

The nature of the experiment: P-glycoprotein substrates identified in KB-8-5-11 adenocarcinoma cell line, qHTS therapeutic library screen (AID 1346987). Note: nearly all actives have a fitted effect of over 65% in size. Particulars: KB-8-5-11 (P-gp overexpressing) viability, CellTiter-Glo, 72 h; series mostly up to 44.5 µM; activity change, negative = cytotoxicity: at the top concentration. In short, it runs like this: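 Steps: plate 500 KB-8-5-11 cells/well in DMEM + 10% FCS (colchicine removed); pin compounds in dose-response; incubate 72 h, 37 degree C, 5% CO2; add CellTiter-Glo, 5 min; read luminescence.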
(In general: In qHTS, concentration-response curves come from the screen itself.)
In the case of `COc1ccc(C(=O)NCc2ccc(OCCN(C)C)cc2)cc1OC`, the “activity change, negative = cytotoxicity” value is 17.4% (inactive). Take `COc1ccccc1OCC(O)CO` (stereo not given): the “activity change, negative = cytotoxicity” value was 9.04% [at 17.3 µM] (inactive). Consider `Cc1[nH]c(C)c(Cl)c(=O)c1Cl`, for which the “activity change, negative = cytotoxicity” value was -2.95% (inactive). For the compound `CCN[C@H]1CN(CCCOC)S(=O)(=O)c2sc(S(N)(=O)=O)cc21`, the “activity change, negative = cytotoxicity” value is -4.88% [at 17.3 µM] (inactive). For the compound `C[C@]1(Cn2ccnn2)[C@H](C(=O)O)N2C(=O)C[C@H]2S1(=O)=O`, the “activity change, negative = cytotoxicity” value is 2.12% (inactive).

In the case of `CC(C)NC[C@@H](O)COc1ccc(CC(N)=O)cc1`, the “activity change, negative = cytotoxicity” value was -5.07% (inactive). Regarding `NC(=O)NC1NC(=O)NC1=O` (stereo not given), the “activity change, negative = cytotoxicity” value is -6.52% [at 17.3 µM] (inactive).

Regarding `O=C(/C=C/c1ccc(O)c(O)c1)O[C@@H]1C[C@@](OC(=O)/C=C/c2ccc(O)c(O)c2)(C(=O)O)C[C@@H](O)[C@@H]1O`, the “activity change, negative = cytotoxicity” value is -13.8% (inactive). Regarding `Nc1ncnc(Nc2ccccc2)n1`, the “activity change, negative = cytotoxicity” value was 5.16% (inactive). As to `CCCCCCCC(=O)OCC(COC(=O)CCCCCCC)OC(=O)CCCCCCC`, the “activity change, negative = cytotoxicity” value was -9.34% (inactive).

Regarding `CCOC(N)=O`, the “activity change, negative = cytotoxicity” value is 5.34% (inactive). As to `Cc1cc(-n2nc3ccc(Cl)cc3n2)c(O)c(C(C)(C)C)c1`, the “activity change, negative = cytotoxicity” value was 0.938% (inactive). Take `CC(=O)N[C@@H](Cc1ccc(O)cc1)C(=O)O`: the “activity change, negative = cytotoxicity” value was -5.57% (inactive).

For the compound `C[C@@H](N)C(=O)O`, the “activity change, negative = cytotoxicity” value was -15.5% (inactive). For the compound `CC(C)C[C@@H](N)C(=O)O`, the compound was called inactive.

Take `CC(C)(C)NCC(O)COc1cccc2c1CCC(=O)N2` (stereo not given): the “activity change, negative = cytotoxicity” value was 12.8% [at 17.3 µM] (inactive). For the compound `CC1(C)S[C@@H]2[C@H](N=CN3CCCCCC3)C(=O)N2[C@H]1C(=O)O`, the “activity change, negative = cytotoxicity” value is -0.262% (inactive). Take `CC(C)=CCC[C@@](C)(O)[C@H]1CC=C(C)CC1`: the “activity change, negative = cytotoxicity” value was 5.03% (inactive).

Regarding `CC(=O)[C@@]1(O)CC[C@H]2[C@@H]3C[C@H](C)C4=CC(=O)C=C[C@]4(C)[C@@]3(F)[C@@H](O)C[C@@]21C`, the “activity change, negative = cytotoxicity” value was -25.4% [at 17.3 µM] (inactive). With `Nc1ncnc2c1ncn2[C@@H]1O[C@H](COP(=O)(O)O)[C@@H](O)[C@H]1O`, the “activity change, negative = cytotoxicity” value is -2.03% (inactive).
